Compounds with a hit are over-represented: about 19% of the library has one in this group of screens.
HT1080-NT tox = kills 2HG-producing HT-1080-NT fibrosarcoma cells; AID 686970; Potency, µM (series often up to 46.1 µM), usual class: cytotoxic; hit rate 1.6% among 360,000; HT-1080-NT fibrosarcoma viability, CellTiter-Glo ATP luminescence, 48 h;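 further: NT is the 2HG producing partner of a matched IDH1 knockdown line; nearly all actives have a fitted effect of over 55% in size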
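Luminescent CellTiter-Glo readout after 48 hours of compound exposure at 37 degrees C defined viability of HT-1080-NT cells. Activity was normalized to DMSO wells and cell-free media wells; concentration-response curves were fitted and assigned curve classes.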
IL1B secr inh = inhibitors of inflammasome signaling (IL-1 beta secretion); THP-1 LPS/ATP IL-1B secretion, AlphaLISA, 16 h; active compounds read low; activity change, % at 57.5 µM; hit rate 4.7% among 360,000; AID 743279; in the data active means activity change below about -50%; inconclusive means mostly about -30% to -49%
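THP-1 cells pretreated 1 hr with compounds (up to 57.5 uM final), then stimulated with LPS (250 ng/mL final) plus ATP (1.25 mM final); secreted IL-1B measured by AlphaLISA after 16 hr, decreased signal indicating inhibition.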
DT40 TDP1 CPT = growth inhibition of DT40 Tdp1-/-;hTDP1 cells with camptothecin (screen for TDP1 inhibitors); chicken DT40 Tdp1-/-;hTDP1 cells + 20 nM CPT, ATP luminescence, 48 h; Potency, µM (highest dose often 46.2 µM), hits mostly inhibitors; hit rate 12% among 420,000; further: nearly all actives have a fitted effect of over 55% in size
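Chicken DT40 Tdp1-/- cells complemented with human TDP1, 400 cells/well, exposed to compounds plus 20 nM camptothecin for at least 48 h at 37 C; viability read as ATP content by CellTiter-Glo luminescence.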
DT40 TDP1 no CPT = qHTS for Inhibitors of human tyrosyl-DNA phosphodiesterase 1 (TDP1): qHTS in cells in absence of CPT | DT40 Tdp1-/- hTDP1 cells, no CPT, ATP luminescence, 48 h | Potency, µM (top dose mostly 46.2 µM), actives largely listed as inhibitors | hit rate 15% among 420,000 | AID 686978, 2013; further: nearly all actives have a fitted effect of over 55% in size
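Compound effects on proliferation are scored in DT40 Tdp1-/-;hTDP1 cells in the absence of CPT. ATP levels (CellTiter-Glo luminescence) are recorded after a ≥48 hr, 37 °C incubation.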
ELG1 repair inh = blocks ELG1-dependent DNA repair in HEK293T cells; hit rate 2.3% among 330,000; Potency, µM (doses to about 46.1 µM), hits mostly inhibitors; HEK293T ELG1-luciferase reporter, luminescence, 16 h; DNA damage induced by 5-fluorouridine; AID 504467; further: nearly all actives have a fitted effect of over 55% in size
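Reporter activity after DNA damage by 5-fluorouridine is monitored. Compound-treated cells incubate 16 hr at 37 °C, then ONE-Glo is added for 30 min before luminescence reading.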
HT1080 IDH1KD tx = toxicity to HT-1080 IDH1 knockdown cells (counter line) | AID 686971 | Potency, µM (titrated, usually from 46.1 µM), actives largely listed as cytotoxic | HT-1080 IDH1 knockdown viability, ATP luminescence, 48 h | hit rate 2% among 360,000
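HT-1080-IDH1KD cells (IDH1 knocked down), 750/well in RPMI with 5% FBS, treated with compound 48 h at 37 degrees C. Viability by CellTiter-Glo luminescence, normalised to DMSO and no-cell wells; concentration-response curves classed.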
Hits are given with their value; [ ] = another dose, or the depositor's remark. Unless noted, the call rests on the fitted dose curve; in most records, active means well fitted curve in the direction sought with a large enough effect; inconclusive means small, poorly fitted or top-dose-only effect, or another doubt; inactive means no such curve, though single readings can be large; an effect the other way counts as inactive or inconclusive.

Results for COc1ccc(-c2nc(CN3CCC(C(=O)NCc4ccc(F)cc4)CC3)c(C)o2)cc1OC ?
DT40 TDP1 CPT: inactive; DT40 TDP1 no CPT: inactive

Results for COc1ccc(OC)c(NC(=O)c2ccccc2N(Cc2ccccc2)S(C)(=O)=O)c1 ?
HT1080-NT tox: inactive; IL1B secr inh: inconclusive; DT40 TDP1 CPT: 14.6µM; DT40 TDP1 no CPT: inconclusive; ELG1 repair inh: inconclusive; HT1080 IDH1KD tx: inactive

What do the screens show for `COc1cccc(CNC(=O)N2CCc3c(sc4c3CCCC4)C2c2ccc(F)cc2)c1` (stereo not given)?
DT40 TDP1 CPT: inconclusive; DT40 TDP1 no CPT: 15µM

How did COC(=O)c1cn(C(=O)c2cccc(C)c2)c2ccccc12 do in these assays?
HT1080-NT tox: inactive; IL1B secr inh: inactive; DT40 TDP1 CPT: inactive; DT40 TDP1 no CPT: inactive; ELG1 repair inh: inactive; HT1080 IDH1KD tx: inactive

How did CC(C)(C)C1CCc2c(sc(NC(=O)c3ccc(Cl)cc3)c2C(=O)NCc2ccco2)C1 (stereo not given) do in these assays?
DT40 TDP1 CPT: inactive; DT40 TDP1 no CPT: inactive

What do the screens show for `O=C(OCc1csc(Nc2ccccc2)n1)c1ccc(Cl)cc1`?
HT1080-NT tox: inactive; IL1B secr inh: inactive; DT40 TDP1 CPT: inactive; DT40 TDP1 no CPT: inactive; ELG1 repair inh: inactive; HT1080 IDH1KD tx: inactive

What do the screens show for `Cn1c(COc2ccccc2)nnc1SCC(=O)NC1CCCC1`?
HT1080-NT tox: inactive; IL1B secr inh: inactive; DT40 TDP1 CPT: inactive; DT40 TDP1 no CPT: inactive; ELG1 repair inh: inconclusive; HT1080 IDH1KD tx: inactive

How did O=C(CNC(=O)c1cccc([N+](=O)[O-])c1)OCCCC(=O)c1ccc(F)cc1 do in these assays?
HT1080-NT tox: inactive; IL1B secr inh: inactive; DT40 TDP1 CPT: inactive; DT40 TDP1 no CPT: inactive; ELG1 repair inh: inactive; HT1080 IDH1KD tx: inactive

How did COc1ccc(-c2nc(N)n(C(=O)c3ccccc3Cl)n2)cc1 do in these assays?
HT1080-NT tox: inactive; IL1B secr inh: inactive; DT40 TDP1 CPT: inconclusive; DT40 TDP1 no CPT: inconclusive; ELG1 repair inh: inactive; HT1080 IDH1KD tx: inactive

What do the screens show for `O=c1[nH]c2ccccc2c(=O)c2ccccc12`?
HT1080-NT tox: inactive; IL1B secr inh: inactive; DT40 TDP1 CPT: inactive; DT40 TDP1 no CPT: inactive; HT1080 IDH1KD tx: inactive

What do the screens show for `CCCCCCCCNCCS(=O)(=O)NCCCCCCCC`?
HT1080-NT tox: inactive; IL1B secr inh: inactive; DT40 TDP1 CPT: inconclusive; DT40 TDP1 no CPT: 16µM; HT1080 IDH1KD tx: inactive

Results for COc1cccc(/C(C)=N/NC(=O)c2ccc(N(C)C)cc2)c1 ?
HT1080-NT tox: inactive; IL1B secr inh: inactive; DT40 TDP1 CPT: inactive; DT40 TDP1 no CPT: inconclusive; ELG1 repair inh: inconclusive; HT1080 IDH1KD tx: inactive

What do the screens show for `COc1ccccc1N1CCN(C(=O)CCc2ccc(S(=O)(=O)NC(C)C)cc2)CC1`?
HT1080-NT tox: inactive; IL1B secr inh: inactive; DT40 TDP1 CPT: inconclusive; DT40 TDP1 no CPT: 18µM; ELG1 repair inh: inconclusive; HT1080 IDH1KD tx: inactive

Results for COc1nc(-c2cccs2)cc(-c2ccc(C)cc2)c1C#N ?
HT1080-NT tox: inconclusive; IL1B secr inh: inactive; DT40 TDP1 CPT: 10µM; DT40 TDP1 no CPT: 13µM; ELG1 repair inh: inactive; HT1080 IDH1KD tx: inconclusive

How did COc1ccc2c(c1)c(C(C)=O)c(C)n2CCc1ccccc1 do in these assays?
HT1080-NT tox: inactive; IL1B secr inh: inactive; DT40 TDP1 CPT: inconclusive; DT40 TDP1 no CPT: inconclusive; ELG1 repair inh: 8.2µM; HT1080 IDH1KD tx: inactive

How did COc1ccc(NC(=O)CSc2nnc3ccc(-c4ccncc4)nn23)cc1 do in these assays?
HT1080-NT tox: inactive; IL1B secr inh: inactive; DT40 TDP1 CPT: inactive; DT40 TDP1 no CPT: inconclusive; ELG1 repair inh: 8.2µM; HT1080 IDH1KD tx: inactive

How did O=C(CC(SCCO)c1ccc(F)cc1)c1ccco1 (stereo not given) do in these assays?
HT1080-NT tox: inactive; IL1B secr inh: inactive; DT40 TDP1 CPT: 18µM; DT40 TDP1 no CPT: 16µM; ELG1 repair inh: inactive; HT1080 IDH1KD tx: inactive
